Test systems include HCT-15 colon; HT29 colon; SNB-75 CNS; SNB-19 CNS; U251 CNS; PC-3 prostate; SK-MEL-5 melanoma; UACC-62 melanoma; LOX IMVI melanoma; SK-MEL-28 melanoma; SK-MEL-2 melanoma; EKVX NSCLC; SN12C renal; UO-31 renal; TK-10 renal; ACHN renal; CAKI-1 renal; A498 renal; CCRF-CEM leukemia; MOLT-4 leukemia.
Holding throughout (test): NCI-60 one-dose screen, 48 h (100 = growth as untreated, 0 = no growth, -100 = all killed)
Holding throughout (settings): 10 µM unless noted

Compounds without any hit were thinned out: in the full panel of roughly 83,000, 20% have a hit.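 Treatment: one concentration, 48 hours, 96-well format. Scoring: percent growth, with anything below 10 considered active.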 Values without a mark were called inactive. The source made the active and inactive calls.

With `NC(N)=NS(=O)(=O)c1ccc(N=Nc2c(N)nn(-c3ccc([N+](=O)[O-])cc3[N+](=O)[O-])c2N)cc1`, the growth in the assay with HCT-15 colon is 99.9%; in the assay with HT29 colon, 105%; in the assay with SNB-75 CNS, 94.7%; with SNB-19 CNS, 99.8%; in the assay on U251 CNS, 99.9%; in the assay with PC-3 prostate, 92.8%. Moreover, the growth is 99% with SK-MEL-5 melanoma; 95.2% in the assay on UACC-62 melanoma; 97.2% in the assay on LOX IMVI melanoma; 109% in the assay with SK-MEL-28 melanoma; 106% with SK-MEL-2 melanoma; 99% in the assay on EKVX NSCLC. The growth was 101% in the assay on SN12C renal; 82.5% with UO-31 renal; 120% in the assay with TK-10 renal; 101% in the assay with ACHN renal; 90.5% in the assay on CAKI-1 renal; 94.5% in the assay with A498 renal. Also, the growth with CCRF-CEM leukemia is 97.7%; with MOLT-4 leukemia, 99.4%.

For the compound `N#C/C(=N\Nc1ccc(F)cc1)C(=O)Nc1cc(-c2ccccc2)nn1-c1ccccc1`, the growth in the assay on HCT-15 colon is 8.61% (active); in the assay on HT29 colon, 8.84% (active); with SNB-75 CNS, -5.46% (active); in the assay with SNB-19 CNS it was 5.24% (active); in the assay with U251 CNS, 8.65% (active); in the assay with PC-3 prostate it was 7.13% (active). Besides, the growth in the assay on SK-MEL-5 melanoma was -51.4% (active); in the assay with UACC-62 melanoma, 4.43% (active); in the assay on LOX IMVI melanoma, 12.5%; with SK-MEL-28 melanoma it was 22.1%; with SK-MEL-2 melanoma, 4.66% (active); with EKVX NSCLC, 5.52% (active). In addition, the growth with SN12C renal is 1.17% (active); with UO-31 renal, 3.54% (active); with TK-10 renal, 26.6%; in the assay with ACHN renal it was 1.44% (active); in the assay on CAKI-1 renal it was 2.61% (active); in the assay with A498 renal it was -4.27% (active). Further, the results for the growth in the assay on CCRF-CEM leukemia and with MOLT-4 leukemia were 15.7% and 21.9%, respectively.

As to `O=C(CCl)Nc1ccc(NC(=O)c2cc(Cl)ccc2O)c(Cl)c1`, the growth was 25.9% in the assay on HCT-15 colon; 64.6% with HT29 colon; 77.1% in the assay with SNB-75 CNS; 80% in the assay with SNB-19 CNS; 42.8% in the assay with U251 CNS; 87.1% with PC-3 prostate. The growth is 57.8% in the assay on SK-MEL-5 melanoma; 56.4% with UACC-62 melanoma; -88.1% (active) in the assay on LOX IMVI melanoma; 88.5% in the assay with SK-MEL-28 melanoma; 92% in the assay with SK-MEL-2 melanoma; 95.9% in the assay with EKVX NSCLC. Moreover, the growth in the assay on SN12C renal was 68.4%; with UO-31 renal it was 54.7%; with TK-10 renal it was 129%; with ACHN renal, 85.8%; in the assay with CAKI-1 renal, 59.2%; with A498 renal, 100%. Also, the figures for the growth in the assay with CCRF-CEM leukemia and in the assay on MOLT-4 leukemia were 9.8% (active) and 25.7%, respectively.

As for `CCCC/C(=C\c1ccc(O)c(O)c1)C(=O)NC(Cc1ccccc1)C(=O)C(=O)NCCc1ccc(OC)cc1` (stereo not given), the growth is 93.4% in the assay with HCT-15 colon; 105% in the assay on HT29 colon; 86.9% in the assay with SNB-75 CNS; 91.2% in the assay on SNB-19 CNS; 103% in the assay with U251 CNS; 94.4% in the assay on PC-3 prostate. For the same compound, the growth is 98.9% in the assay with SK-MEL-5 melanoma; 86.6% with UACC-62 melanoma; 89.4% with LOX IMVI melanoma; 102% in the assay with SK-MEL-28 melanoma; 98.8% in the assay with SK-MEL-2 melanoma; 83.3% in the assay on EKVX NSCLC. For the same compound, the growth was 95.3% with SN12C renal; 93.4% with UO-31 renal; 107% in the assay with TK-10 renal; 96.2% with ACHN renal; 96.5% in the assay on CAKI-1 renal; 85.7% in the assay on A498 renal. For the same compound, the growth is 97% in the assay with CCRF-CEM leukemia and 85.4% with MOLT-4 leukemia.

`COc1cc2oc(-c3cccc(NC(=O)c4cccc([N+](=O)[O-])c4)c3)cc(=O)c2c(OC)c1OC`: the growth is 56% in the assay with HCT-15 colon; 66.4% in the assay on HT29 colon; -13.5% (active) in the assay on SNB-75 CNS; 53.6% with SNB-19 CNS; 41.9% in the assay on U251 CNS; 50.2% with PC-3 prostate. Moreover, the growth in the assay with SK-MEL-5 melanoma was 55%; with UACC-62 melanoma, 51%; with LOX IMVI melanoma, 33.4%; with SK-MEL-28 melanoma, 88.1%; with SK-MEL-2 melanoma, 91.5%; with EKVX NSCLC, 63.9%. Besides, the growth in the assay with SN12C renal is 40.2%; in the assay with UO-31 renal, 37.8%; with TK-10 renal it was 92.7%; in the assay on ACHN renal it was 30.3%; in the assay with CAKI-1 renal, 49.7%; with A498 renal, 72.9%. Besides, the growth in the assay on CCRF-CEM leukemia was 59.7%; in the assay with MOLT-4 leukemia, 54%.

On to `CCOP(=O)(OCC)OC[C@]12CCC(C)(C)C[C@H]1C1=CC[C@@H]3[C@@]4(C)CC[C@H](OP(=O)(OCC)OCC)C(C)(C)[C@@H]4CC[C@@]3(C)[C@]1(C)CC2`, for which the growth is 34.6% with HCT-15 colon; 41.4% in the assay on HT29 colon; 58.9% in the assay with SNB-75 CNS; 71.2% in the assay on SNB-19 CNS; 49.1% in the assay with U251 CNS; 19.3% in the assay with PC-3 prostate. Also, the growth is 31.3% with SK-MEL-5 melanoma; 53.9% in the assay with UACC-62 melanoma; 37.2% in the assay with LOX IMVI melanoma; 78.9% in the assay on SK-MEL-28 melanoma; 88.2% in the assay on SK-MEL-2 melanoma; 55% in the assay with EKVX NSCLC. For the same compound, the growth with SN12C renal was 55.3%; in the assay with UO-31 renal, 34.2%; in the assay on TK-10 renal it was 67.4%; in the assay on ACHN renal, 67.2%; in the assay with CAKI-1 renal, 45.9%; in the assay with A498 renal, 79.8%. For the same compound, the growth in the assay with CCRF-CEM leukemia was 49.2%; in the assay with MOLT-4 leukemia it was 32.7%.

For `C#C[C@]1(O)CC[C@H]2[C@@H]3CC=C4c5sc(Nc6cccc(F)c6)nc5CC[C@]4(C)[C@H]3CC[C@@]21C`, the growth with HCT-15 colon is -28.6% (active); in the assay on HT29 colon, -23.3% (active); with SNB-75 CNS, 24.1%; in the assay on SNB-19 CNS it was 35.8%; with U251 CNS it was 10%; with PC-3 prostate, 19.2%. The growth with SK-MEL-5 melanoma is 42.6%; in the assay with UACC-62 melanoma it was 5.77% (active); in the assay on LOX IMVI melanoma, -57.6% (active); in the assay with SK-MEL-28 melanoma, 13.8%; in the assay with SK-MEL-2 melanoma, 27.8%; in the assay with EKVX NSCLC, 25%. The growth in the assay on SN12C renal was 45.6%; in the assay with UO-31 renal, 17.1%; in the assay with TK-10 renal, 65.1%; with ACHN renal, 35%; in the assay on CAKI-1 renal, 7.13% (active); in the assay on A498 renal, 31.7%. Moreover, the values for the growth in the assay with CCRF-CEM leukemia and with MOLT-4 leukemia were 8.66% (active) and 5.5% (active), respectively.
